Assay results as given in the supplement of paper PMC13172266.
Where a name gives a salt, the structure may show the parent alone.

system: U2932 TK216-resistant clone 2; assay: cell proliferation relative to vehicle (% of vehicle); higher = less growth inhibition; details: 50 nM; 72 h
In short: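 Parental U2932 cells (ABC-DLBCL) and two clones made resistant to an ETS-targeting agent by almost a year of repeated exposure were treated for 72 h with 348 targeted inhibitors at 500 nM or 50 nM. MTT was then applied for 4 h, the reaction was stopped with 25% SDS, and absorbance was measured on a Cytation 3. Values express proliferation as percent of proliferating cells compared with DMSO vehicle.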

| Compound | cell proliferation |
| --- | --- |
| O=C1NC(=O)C(c2ccccc2[N+](=O)[O-])=C1Nc1ccc(O)c(Cl)c1 | 111 |
| C[S+]([O-])c1ccc(-c2nc(-c3ccc(F)cc3)c(-c3ccncc3)[nH]2)cc1 (centres undefined) | 109 |
| CCC[C@H](Nc1nc(-c2ccc(NC(=O)NCC)c(OC)c2)ncc1C)c1cccnc1 [CYT997 (Lexibulin)] | 10.1 |
| CC1(C)CNc2cc(NC(=O)c3cccnc3NCc3ccncc3)ccc21 [Motesanib Diphosphate (AMG-706)] | 103 |
| Cc1nnc(C(C)C)n1C1C[C@H]2CC[C@@H](C1)N2CC[C@H](NC(=O)C1CCC(F)(F)CC1)c1ccccc1 (stereo in doubt) [Maraviroc] | 107 |
| Nc1ccc(C(=O)Nc2cccc(-c3nc(N4CCOCC4)c4oc5ncccc5c4n3)c2)cn1 | 98.7 |
| CCCC(CCC)C(=O)O [Valproic acid sodium salt (Sodium valproate)] | 98.2 |
| N#Cc1c(Oc2ccc(F)c(NC(=O)Cc3cccc(C(F)(F)F)c3)c2)ccc2nc(NC(=O)C3CC3)sc12 | 104 |
| Oc1ccc(/C=C/c2cc(O)cc(O)c2)cc1 [Resveratrol] | 102 |
| CC1(C)CCC(CN2CCN(c3ccc(C(=O)NS(=O)(=O)c4ccc(NCC5CCOCC5)c([N+](=O)[O-])c4)c(Oc4cnc5[nH]ccc5c4)c3)CC2)=C(c2ccc(Cl)cc2)C1 | 74.5 |
| CO[C@H]1C[C@@H]2CC[C@@H](C)[C@@](O)(O2)C(=O)C(=O)N2CCCC[C@H]2C(=O)O[C@H]([C@H](C)C[C@@H]2CC[C@@H](OP(C)(C)=O)[C@H](OC)C2)CC(=O)[C@H](C)/C=C(\C)[C@@H](O)[C@@H](OC)C(=O)[C@H](C)C[C@H](C)/C=C/C=C/C=C/1C [Ridaforolimus (Deforolimus, MK-8669)] | 67.9 |
| CCC(C)(C)C(=O)O[C@H]1C[C@@H](C)C=C2C=C[C@H](C)[C@H](CC[C@@H]3C[C@@H](O)CC(=O)O3)[C@H]21 [Simvastatin] | 91.4 |
| Cc1cc(CS(=O)(=O)c2ccccc2)cc(OCc2ccc(CN3CCC[C@@H]3CO)cc2)c1 | 105 |
| Cn1c(Nc2ccc(C(F)(F)F)cc2)nc2cc(Oc3ccnc(-c4ncc(C(F)(F)F)[nH]4)c3)ccc21 | 96.1 |
| CC[C@H](Nc1ncnc2[nH]cnc12)c1nc2cccc(F)c2c(=O)n1-c1ccccc1 [CAL-101 (Idelalisib, GS-1101)] | 103 |
| COc1cc(F)c(F)c(Nc2ccc(I)cc2F)c1NS(=O)(=O)C1(C[C@H](O)CO)CC1 [Refametinib (RDEA119, Bay 86-9766)] | 104 |
| CC(=O)Nc1cccc(-n2c(=O)n(C3CC3)c(=O)c3c(Nc4ccc(I)cc4F)n(C)c(=O)c(C)c32)c1 | 103 |
| O=C(O)CCNc1cc(N2CCc3ccccc3CC2)nc(-c2ccccn2)n1 | 103 |
| C[C@@H]1CCN(C(=O)CC#N)C[C@@H]1N(C)c1ncnc2[nH]ccc12 | 102 |
| COc1ccc(-c2ccc3ncc4c(c3c2)n(-c2ccc(N3CCNCC3)c(C(F)(F)F)c2)c(=O)n4C)cn1 | 15.8 |

| Compound | cell proliferation |
| --- | --- |
| Clc1ccc(C2(c3ccc(-c4cn[nH]c4)cc3)CCNCC2)cc1 | 88.5 |
| O=C(CCCCCCNC(=O)c1cnc(N(c2ccccc2)c2ccccc2)nc1)NO [Rocilinostat (ACY-1215)] | 104 |
| CCCCCCCCCCCC1=C(O)C(=O)C=C(O)C1=O [Embelin] | 90.5 |
| COc1cc2ncnc(Oc3ccc(CC(=O)Nc4cnn(C(C)C)c4)cc3)c2cc1OC | 100 |
| C[C@H](NC(=O)/C(C#N)=C/c1cccc(Br)n1)c1ccccc1 | 108 |
| CO[C@H]1C[C@@H]2CC[C@@H](C)[C@@](O)(O2)C(=O)C(=O)N2CCCC[C@H]2C(=O)O[C@H]([C@H](C)C[C@@H]2CC[C@@H](OC(=O)C(C)(CO)CO)[C@H](OC)C2)CC(=O)[C@H](C)/C=C(\C)[C@@H](O)[C@@H](OC)C(=O)[C@H](C)C[C@H](C)/C=C/C=C/C=C/1C | 68.3 |
| CNC(=O)c1ccccc1Sc1ccc2c(/C=C/c3ccccn3)n[nH]c2c1 [Axitinib] | 110 |
| CCOC(=O)c1[nH]c2cc(Cl)ccc2c1C(C(=O)NC(C)(C)C)N(C=O)Cc1ccc(Cl)cc1 (centres undefined) | 106 |
| O=C(NC[C@H](O)CO)c1ccncc1Nc1ccc(I)cc1F | 91 |
| NC(=O)c1cccc2cn(-c3ccc([C@@H]4CCCNC4)cc3)nc12 [MK-4827(Niraparib) tosylate] | 103 |
| CC(C)N(CCCNC(=O)Nc1ccc(C(C)(C)C)cc1)C[C@H]1O[C@@H](n2cc(Br)c3c(N)ncnc32)[C@H](O)[C@@H]1O | 108 |
| O=C(O)CC[C@H]1CC[C@@](c2cc(F)ccc2F)(S(=O)(=O)c2ccc(Cl)cc2)CC1 | 102 |
| Clc1ccc(Nc2nnc(Cc3ccncc3)c3ccccc23)cc1 [Vatalanib (PTK787) 2HCl] | 109 |
| C=CCc1ccc(O)c(-c2ccc(O)c(CC=C)c2)c1 [Honokiol] | 108 |
| O=C(O)C(=O)O.[NH-][C@@H]1CCCC[C@H]1[NH-].[Pt+2] [Oxaliplatin] | 104 |
| CN1CCC(CNc2ccc3ncc(-c4cccc(OC(F)(F)F)c4)n3n2)CC1 [SGI-1776 free base] | 103 |
| O=c1ncccn1[C@@H]1O[C@H](CO)[C@@H](O)[C@H]1O [Zebularine] | 111 |
| COc1cc(Nc2ncc(F)c(Nc3ccc4c(n3)N(COP(=O)(O)O)C(=O)C(C)(C)O4)n2)cc(OC)c1OC [Fostamatinib (R788)] | 96.7 |
| Oc1cccc(-c2nc(N3CCOCC3)c3oc4ncccc4c3n2)c1 | 97.4 |
